Assay results reported in PubChem BioAssay (Tox21).
A number with no mark means an inactive call. Results filed as inconclusive are left out. Entries that show only a call come without a potency. The source made the active and inactive calls. Unless noted, calls come from the whole dose curve; as a rule, active = well fitted curve in the direction sought with a large enough effect in the repeat runs; inconclusive = weak or mixed curves; inactive = no such curve, though single readings can be large; an effect the other way counts as inactive or inconclusive.

Assays:
[1] = qHTS RealTime-Glo MT Cell Viability Assay in HEK293 cells - 0 hour (AID 1224880); note: top concentration of the series differs between compounds; nearly all actives have a fitted effect of over 45% in size
Method in brief: (§1)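 Measured as luminescence from the same continuously cultured HEK293 wells at successive time points (0, 8, 16, 24, 32, 40 h) after compound addition. Reagent present from seeding; dosing at 5 h; incubation 37 C.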

[2] = A CellTox Green Cytotoxicity Assay to monitor cytotoxicity in HEK293 cells - 32 hour (AID 1224881); note: nearly all actives have a fitted effect of over 40% in size
Method in brief: (§2)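 Homogeneous no-lysis format: HEK293 cell suspension mixed with CellTox Green reagent, seeded, incubated 5 h at 37 C/5% CO2, then dosed by pintool with compound in DMSO.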

[3] = A CellTox Green Cytotoxicity Assay to monitor cytotoxicity in HepG2 cells - 0 hour (AID 1224882); note: nearly all actives have a fitted effect of over 35% in size
Method in brief: (§3)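 Fluorescent DNA-binding dye, 600 HepG2 cells/well, 5 h preincubation then compound in DMSO; same plates read at 0–40 h, 37 C.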

[4] = A CellTox Green Cytotoxicity Assay to monitor cytotoxicity in HepG2 cells - 32 hour (AID 1224883); note: nearly all actives have a fitted effect of over 50% in size
Method in brief: as §3

[5] = A CellTox Green Cytotoxicity Assay to monitor cytotoxicity in HEK293 cells - 8 hour (AID 1224884); note: nearly all actives have a fitted effect of over 35% in size
Method in brief: as §2

[6] = qHTS RealTime-Glo MT Cell Viability Assay in HepG2 cells - 16 hour (AID 1224885); note: nearly all actives have a fitted effect of over 50% in size
Method in brief: (§4)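 Real-time, nonlytic viability: 600 HepG2 cells/well mixed with NanoLuc enzyme plus prosubstrate; 5 h settle, compound (DMSO) added by pintool; luminescence monitored over 40 h at 37 C.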

[7] = qHTS RealTime-Glo MT Cell Viability Assay in HEK293 cells - 24 hour (AID 1224886); note: nearly all actives have a fitted effect of over 50% in size; note: potency is the fitted concentration of half-maximal effect
Method in brief: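 Cells + reagent dispensed (600 cells/well, HEK293) → 5 h at 37 C/5% CO2 → 23 nL compound in DMSO pinned → 40 h at 37 C → luminescence read at 0, 8, 16, 24, 32, 40 h.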

[8] = qHTS RealTime-Glo MT Cell Viability Assay in HEK293 cells - 8 hour (AID 1224887); note: nearly all actives have a fitted effect of over 50% in size; note: potency is the fitted concentration of half-maximal effect
Method in brief: as §1

[9] = A CellTox Green Cytotoxicity Assay to monitor cytotoxicity in HEK293 cells - 16 hour (AID 1224888); note: nearly all actives have a fitted effect of over 35% in size
Method in brief: as §2

[10] = qHTS RealTime-Glo MT Cell Viability Assay in HepG2 cells - 0 hour (AID 1224889); note: nearly all actives have a fitted effect of over 50% in size; note: potency is the fitted concentration of half-maximal effect
Method in brief: as §4

[11] = A CellTox Green Cytotoxicity Assay to monitor cytotoxicity in HepG2 cells - 8 hour (AID 1224890); note: nearly all actives have a fitted effect of over 45% in size
Method in brief: as §3

[12] = qHTS assay to identify small molecule antagonists of the estrogen receptor alpha (ER-alpha) signaling pathway using the BG1 cell line in the presence of 0.1 nM 17-beta-estradiol - cell viability counter screen (AID 1259241); note: nearly all actives have a fitted effect of over 40% in size
Method in brief: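 CellTiter-Fluor read (30 min, 37C) on ER-alpha/ERE-luc VM7Luc4E2 cells; 22 hr compound treatment; agonist 0.1 nM E2 final; same-well multiplex.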

[13] = target: Androgen receptor (Homo sapiens) (UniProt P10275); assay: qHTS assay to identify small molecule antagonists of the androgen receptor (AR) signaling pathway using the MDA cell line in the presence of 0.5 nM R1881 (AID 1259243); note: nearly all actives have a fitted effect of over 50% in size; note: potency is the fitted concentration of half-maximal effect
Chain of Androgen receptor (Homo sapiens) (P10275 whole entry, looked up): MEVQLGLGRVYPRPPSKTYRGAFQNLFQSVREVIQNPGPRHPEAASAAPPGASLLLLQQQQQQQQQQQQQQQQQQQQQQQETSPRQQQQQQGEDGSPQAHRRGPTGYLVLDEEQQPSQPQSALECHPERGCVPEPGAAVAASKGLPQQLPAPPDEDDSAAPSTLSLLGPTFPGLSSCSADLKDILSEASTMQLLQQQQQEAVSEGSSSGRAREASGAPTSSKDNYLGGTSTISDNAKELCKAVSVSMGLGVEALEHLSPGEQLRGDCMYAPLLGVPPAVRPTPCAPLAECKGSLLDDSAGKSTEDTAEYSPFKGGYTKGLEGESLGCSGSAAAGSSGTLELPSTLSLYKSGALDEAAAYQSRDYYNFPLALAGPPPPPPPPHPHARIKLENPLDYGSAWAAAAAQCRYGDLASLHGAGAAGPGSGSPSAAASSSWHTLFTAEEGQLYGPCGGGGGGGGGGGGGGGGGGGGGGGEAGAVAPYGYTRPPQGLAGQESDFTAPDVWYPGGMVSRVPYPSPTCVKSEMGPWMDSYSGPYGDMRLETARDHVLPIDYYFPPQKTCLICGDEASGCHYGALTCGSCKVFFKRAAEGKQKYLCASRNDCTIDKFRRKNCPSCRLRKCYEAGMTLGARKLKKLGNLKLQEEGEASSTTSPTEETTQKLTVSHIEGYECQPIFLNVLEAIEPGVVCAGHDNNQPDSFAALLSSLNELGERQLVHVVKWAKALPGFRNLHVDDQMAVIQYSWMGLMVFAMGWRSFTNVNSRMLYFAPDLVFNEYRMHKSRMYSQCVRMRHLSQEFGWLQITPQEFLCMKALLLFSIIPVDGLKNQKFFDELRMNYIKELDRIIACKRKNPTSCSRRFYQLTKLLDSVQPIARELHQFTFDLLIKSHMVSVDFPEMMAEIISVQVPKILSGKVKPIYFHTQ
Method in brief: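 Cells: MDA-kb2 (MMTV-luc). Stimulus: 0.5 nM R1881. Time: 16 hr, 37C, no CO2. Detection: ONE-Glo luminescence after 30 min at RT.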

[14] = qHTS assay to identify small molecule HDAC inhibitors (AID 1259364);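 note: wild-type HCT-116 cells with endogenous class I/II HDAC activity; top concentration of the series differs between compounds; nearly all actives have a fitted effect of over 45% in size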
Method in brief: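 After a 2 hr compound incubation (37C, 5% CO2), HCT-116 cells seeded at 1,500/well the day before received HDAC-Glo reagent; signal read as luminescence after 30 min at room temperature.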

[15] = qHTS assay to identify small molecule HDAC inhibitors - cell viability counter screen (AID 1259365)
Method in brief: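 To flag cytotoxic hits, 1,500 wild-type HCT-116 cells per well, plated the day before, receive test compounds for 2hr at 37 C before CellTiter-Glo reagent and a luminescence read.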

[16] = qHTS assay to identify small molecule agonists of the sonic hedgehog signaling (Shh) pathway - cell viability counter screen (AID 1259366); note: nearly all actives have a fitted effect of over 50% in size; note: potency is the fitted concentration of half-maximal effect
Method in brief: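 Fluorescence from CellTiter-Fluor reports live cells in this counter screen. NIH/3T3-derived Gli1-Luc reporter cells receive test compounds for 24hr at 37C; reagent goes in at 23hr.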

[17] = qHTS assay to identify small molecule antagonists of the sonic hedgehog signaling (Shh) pathway - cell viability counter screen (AID 1259367); note: nearly all actives have a fitted effect of over 55% in size
Method in brief: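 Fluorescence read-out (CellTiter-Fluor, 1 hr at 37C) taken after 23 hr compound treatment of 3T3 Gli1-Luc cells stimulated with conditioned medium. Cells were seeded at 2,000 per well and pre-incubated 4 hr.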

[18] = qHTS assay to identify small molecule phospholipidosis (PLD) inducers (AID 1259344; active = well fitted curve in the direction sought with a large enough effect; an effect the other way counts as inactive or inconclusive)
Method in brief: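 Read-out is LipidTOX Red fluorescence (ex 595/em 615) imaged in HepG2 cells after 24 h compound exposure at 37 C, with Hoechst nuclear counterstain (ex 352/em 461) allowing per-cell normalisation.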

[19] = qHTS assay to identify small molecule antagonists of the androgen receptor (AR) signaling pathway using the MDA cell line in the presence of 0.5 nM R1881 - cell viability counter screen (AID 1259242); note: nearly all actives have a fitted effect of over 45% in size
Method in brief: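 Human breast carcinoma MDA-kb2 cells, cultured without CO2, receive compounds alongside 0.5 nM (final) R1881 agonist. After 16 hr at 37C, viability is taken as live-cell protease signal.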

[20] = target: Estrogen receptor (Homo sapiens) (UniProt P03372); assay: qHTS assay to identify small molecule antagonists of the estrogen receptor alpha (ER-alpha) signaling pathway using the BG1 cell line in the presence of 0.1 nM 17-beta-estradiol (AID 1259244); note: nearly all actives have a fitted effect of over 50% in size
Chain of Estrogen receptor (Homo sapiens) (P03372 whole entry, looked up): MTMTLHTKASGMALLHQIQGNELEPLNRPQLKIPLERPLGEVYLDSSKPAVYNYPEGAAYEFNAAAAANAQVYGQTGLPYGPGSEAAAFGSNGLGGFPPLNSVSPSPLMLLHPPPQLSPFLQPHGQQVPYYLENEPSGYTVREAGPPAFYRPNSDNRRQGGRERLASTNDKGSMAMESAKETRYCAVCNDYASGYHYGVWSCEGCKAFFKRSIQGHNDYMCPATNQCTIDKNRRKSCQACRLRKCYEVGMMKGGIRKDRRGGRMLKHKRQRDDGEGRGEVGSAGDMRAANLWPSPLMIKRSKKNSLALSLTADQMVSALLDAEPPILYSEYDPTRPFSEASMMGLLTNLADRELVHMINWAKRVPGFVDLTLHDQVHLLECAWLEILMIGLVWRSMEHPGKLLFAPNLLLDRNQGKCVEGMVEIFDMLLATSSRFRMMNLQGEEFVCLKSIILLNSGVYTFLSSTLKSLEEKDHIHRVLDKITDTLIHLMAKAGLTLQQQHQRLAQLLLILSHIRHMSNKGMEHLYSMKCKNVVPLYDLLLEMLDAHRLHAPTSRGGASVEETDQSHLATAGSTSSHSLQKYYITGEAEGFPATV
Method in brief: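 Seeding of stripped-serum-adapted VM7Luc4E2 cells, 24 h attachment, compound transfer, then 0.1 nM final 17beta-estradiol; after 22 h incubation, ONE-Glo reagent and luminescence reading.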

Structure (SMILES)	Potency [1]	Potency [2]	Potency [3]	Potency [4]	Potency [5]	Potency [6]	Potency [7]	Potency [8]	Potency [9]	Potency [10]	Potency [11]	Potency [12]	Potency [13]	Potency [14]	Potency [15]	Potency [16]	Potency [17]	outcome [18]	Potency [19]	Potency [20]
CCOC(=O)COc1cc(-c2nn(C)c(OC(F)F)c2Cl)c(F)cc1Cl	inactive	inactive	inactive	inactive	inactive	inactive	inactive	inactive	inactive	inactive	inactive	inactive	inactive	inactive	inactive	inactive	inactive	–	–	–
Cn1sc(Cl)cc1=O	inactive	inactive	inactive	inactive	inactive	inactive	inactive	inactive	inactive	inactive	inactive	inactive	–	inactive	inactive	inactive	inactive	inactive	–	–
CCCCc1c(C)nc(NCC)nc1OS(=O)(=O)N(C)C	inactive	inactive	inactive	inactive	inactive	inactive	12.3 µM (active)	9.77 µM (active)	inactive	inactive	inactive	inactive	–	inactive	inactive	30.6 µM (active)	–	–	inactive	–
Nc1ccc([N+](=O)[O-])cc1[N+](=O)[O-]	inactive	inactive	inactive	inactive	inactive	inactive	inactive	inactive	inactive	inactive	inactive	–	–	inactive	inactive	–	–	–	inactive	inactive
O=C(CBr)c1ccccc1	inactive	inactive	inactive	inactive	inactive	inactive	inactive	inactive	inactive	inactive	inactive	–	–	inactive	inactive	inactive	–	–	inactive	inactive
Clc1cccc(SC2CCNCC2)n1	inactive	inactive	inactive	inactive	inactive	inactive	inactive	inactive	inactive	inactive	inactive	–	–	inactive	inactive	inactive	–	inactive	inactive	–
C=CC(=O)NCNC(=O)C=C	inactive	inactive	inactive	inactive	inactive	inactive	inactive	inactive	inactive	inactive	–	inactive	inactive	–	inactive	–	inactive	inactive	inactive	inactive
Brc1ccccc1	inactive	inactive	inactive	inactive	inactive	inactive	inactive	inactive	inactive	inactive	inactive	–	inactive	inactive	inactive	inactive	–	–	–	inactive
Cn1cc[n+](C)c1 (tested in a mixture with another compound)	inactive	inactive	inactive	inactive	inactive	inactive	inactive	inactive	inactive	inactive	–	inactive	–	inactive	inactive	inactive	inactive	–	inactive	inactive
COC(=O)C(Br)CBr (centres undefined)	inactive	inactive	inactive	inactive	inactive	inactive	inactive	inactive	inactive	inactive	–	inactive	–	inactive	inactive	inactive	–	–	inactive	inactive
C=CC(=O)OCC(C)O (centres undefined)	inactive	inactive	inactive	inactive	inactive	inactive	inactive	inactive	inactive	inactive	inactive	–	–	inactive	inactive	–	inactive	–	inactive	inactive
CC(C)(Cl)[N+](=O)[O-]	inactive	inactive	inactive	inactive	inactive	inactive	inactive	inactive	inactive	6.19 µM (active)	–	inactive	–	inactive	inactive	inactive	–	–	inactive	–
C=CCN1CC[C@]23c4c5ccc(O)c4O[C@H]2C(=O)CC[C@@]3(O)[C@H]1C5	inactive	inactive	inactive	inactive	inactive	inactive	inactive	inactive	inactive	inactive	inactive	–	–	inactive	inactive	inactive	inactive	inactive	inactive	–
O=C1C(Cl)C(CCl)CN1c1cccc(C(F)(F)F)c1 (centres undefined)	inactive	inactive	inactive	inactive	inactive	inactive	24.5 µM (active)	24.5 µM (active)	inactive	inactive	–	inactive	3.86 µM (active)	inactive	inactive	inactive	inactive	–	inactive	–
C[C@@H]1CC[C@H]2[C@@H](C)C(=O)O[C@@H]3O[C@@]4(C)CC[C@@H]1[C@]32OO4	inactive	inactive	inactive	inactive	inactive	inactive	inactive	inactive	inactive	inactive	inactive	–	inactive	inactive	inactive	inactive	inactive	inactive	inactive	–
O=Cc1ccc(Cl)cc1Cl	inactive	inactive	inactive	inactive	inactive	inactive	inactive	inactive	inactive	inactive	inactive	–	–	inactive	inactive	inactive	inactive	–	–	–
O=[N+]([O-])c1ccccc1CCl	inactive	inactive	inactive	inactive	inactive	inactive	inactive	inactive	inactive	inactive	inactive	–	–	inactive	inactive	inactive	inactive	–	inactive	inactive
N#C/C(N)=C(/N)C#N	inactive	inactive	inactive	inactive	inactive	inactive	inactive	inactive	inactive	inactive	–	inactive	–	inactive	inactive	inactive	–	–	inactive	inactive
CN1C(=O)NC(=O)C(C)(C2=CCCCC2)C1=O (centres undefined)	inactive	inactive	inactive	inactive	inactive	inactive	inactive	inactive	inactive	inactive	inactive	–	–	inactive	inactive	inactive	inactive	inactive	inactive	–
CCCCCCCCOC(=O)c1ccc(C(=O)OCCCCCCCC)c(C(=O)OCCCCCCCC)c1	inactive	inactive	inactive	inactive	inactive	inactive	inactive	inactive	inactive	inactive	–	inactive	–	inactive	inactive	inactive	inactive	–	inactive	–
Cc1c(F)c(F)c(COC(=O)C2C(/C=C(\Cl)C(F)(F)F)C2(C)C)c(F)c1F (centres undefined)	inactive	inactive	inactive	inactive	inactive	inactive	inactive	inactive	inactive	inactive	inactive	–	–	inactive	inactive	inactive	inactive	–	inactive	inactive
O=C(NCc1cccnc1)Nc1ccc([N+](=O)[O-])cc1	inactive	inactive	inactive	inactive	inactive	inactive	49 µM (active)	inactive	inactive	inactive	inactive	–	–	inactive	inactive	inactive	–	–	inactive	inactive
NC(=O)C(Cl)(Cl)Cl	inactive	inactive	inactive	inactive	inactive	inactive	inactive	inactive	inactive	inactive	inactive	–	–	inactive	inactive	inactive	–	–	inactive	–
COC(N)=O	inactive	inactive	inactive	inactive	inactive	inactive	inactive	inactive	inactive	inactive	–	inactive	–	inactive	inactive	inactive	inactive	–	inactive	inactive
CC(C)O.CC(C)O.OCCN(CCO)CCO.OCCN(CCO)CCO.[Ti]	inactive	inactive	inactive	inactive	inactive	inactive	inactive	inactive	inactive	inactive	inactive	–	–	inactive	inactive	inactive	inactive	–	–	–
ClCC(Br)CBr (centres undefined)	inactive	inactive	inactive	inactive	inactive	inactive	inactive	inactive	inactive	inactive	–	inactive	–	inactive	inactive	inactive	inactive	–	inactive	inactive
